Experimental data taken from PubChem BioAssay AID743291 (Broad Institute, 2014).
Entries with a potency or affinity are not part of this list. Active and inactive are the calls of the source.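 Rule for the calls: active = signal drop with fitted half-maximal dose at most twice the top valid dose, active in every repeat; inconclusive = repeats disagree, or flat partial inhibition, or poor fit; inactive = inactive in every repeat, including opposite effects.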

Target: Caspase-3 (Homo sapiens) (UniProt P42574)
Sequence (P42574 whole entry, looked up): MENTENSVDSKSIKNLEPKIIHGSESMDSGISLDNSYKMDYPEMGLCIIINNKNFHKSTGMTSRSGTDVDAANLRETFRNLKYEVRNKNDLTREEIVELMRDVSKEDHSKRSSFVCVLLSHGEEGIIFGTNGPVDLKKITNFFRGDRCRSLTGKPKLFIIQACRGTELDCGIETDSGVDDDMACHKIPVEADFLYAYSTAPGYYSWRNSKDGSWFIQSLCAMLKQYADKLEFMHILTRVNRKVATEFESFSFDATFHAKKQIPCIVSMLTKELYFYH
Experiment: caspase-3 enzyme inhibitors, selectivity check, dose response, selectivity assay for caspase-6 allosteric inhibitor project, biochemical, fluorescence, cherry-picked samples (AID 743291)
Details: Recombinant caspase-3, Z-DEVD-R110 cleavage fluorescence; series mostly up to 35 µM

CN1CCc2cc3c(c4c2C1Cc1ccccc1-4)OCO3 (stereo unspecified)
outcome: inactive
